Results taken from PubChem BioAssay AID504333 (National Center for Advancing Translational Sciences (NCATS), 2011).
About 16,000 (4.4%) of roughly 360,000 compounds were called active. Not shown: some 9% with an inconclusive outcome. Calls come from the whole dose curve; as a rule, active = well fitted inhibition curve with a large enough effect; inconclusive = small, poorly fitted or top-dose-only effect; inactive = no such curve, though single readings can be large or run the other way. This excerpt belongs to a sample that is enriched for actives.

These compounds were tested against Bromodomain adjacent to zinc finger domain protein 2B (Homo sapiens) (UniProt Q9UIF8) (assay: qHTS Assay for Inhibitors of BAZ2B). Settings: AlphaScreen BAZ2B-H3K14Ac peptide displacement; series mostly up to 114 µM.
Sequence of Bromodomain adjacent to zinc finger domain protein 2B (Homo sapiens) (Q9UIF8 whole entry, looked up, the tested form may be a part): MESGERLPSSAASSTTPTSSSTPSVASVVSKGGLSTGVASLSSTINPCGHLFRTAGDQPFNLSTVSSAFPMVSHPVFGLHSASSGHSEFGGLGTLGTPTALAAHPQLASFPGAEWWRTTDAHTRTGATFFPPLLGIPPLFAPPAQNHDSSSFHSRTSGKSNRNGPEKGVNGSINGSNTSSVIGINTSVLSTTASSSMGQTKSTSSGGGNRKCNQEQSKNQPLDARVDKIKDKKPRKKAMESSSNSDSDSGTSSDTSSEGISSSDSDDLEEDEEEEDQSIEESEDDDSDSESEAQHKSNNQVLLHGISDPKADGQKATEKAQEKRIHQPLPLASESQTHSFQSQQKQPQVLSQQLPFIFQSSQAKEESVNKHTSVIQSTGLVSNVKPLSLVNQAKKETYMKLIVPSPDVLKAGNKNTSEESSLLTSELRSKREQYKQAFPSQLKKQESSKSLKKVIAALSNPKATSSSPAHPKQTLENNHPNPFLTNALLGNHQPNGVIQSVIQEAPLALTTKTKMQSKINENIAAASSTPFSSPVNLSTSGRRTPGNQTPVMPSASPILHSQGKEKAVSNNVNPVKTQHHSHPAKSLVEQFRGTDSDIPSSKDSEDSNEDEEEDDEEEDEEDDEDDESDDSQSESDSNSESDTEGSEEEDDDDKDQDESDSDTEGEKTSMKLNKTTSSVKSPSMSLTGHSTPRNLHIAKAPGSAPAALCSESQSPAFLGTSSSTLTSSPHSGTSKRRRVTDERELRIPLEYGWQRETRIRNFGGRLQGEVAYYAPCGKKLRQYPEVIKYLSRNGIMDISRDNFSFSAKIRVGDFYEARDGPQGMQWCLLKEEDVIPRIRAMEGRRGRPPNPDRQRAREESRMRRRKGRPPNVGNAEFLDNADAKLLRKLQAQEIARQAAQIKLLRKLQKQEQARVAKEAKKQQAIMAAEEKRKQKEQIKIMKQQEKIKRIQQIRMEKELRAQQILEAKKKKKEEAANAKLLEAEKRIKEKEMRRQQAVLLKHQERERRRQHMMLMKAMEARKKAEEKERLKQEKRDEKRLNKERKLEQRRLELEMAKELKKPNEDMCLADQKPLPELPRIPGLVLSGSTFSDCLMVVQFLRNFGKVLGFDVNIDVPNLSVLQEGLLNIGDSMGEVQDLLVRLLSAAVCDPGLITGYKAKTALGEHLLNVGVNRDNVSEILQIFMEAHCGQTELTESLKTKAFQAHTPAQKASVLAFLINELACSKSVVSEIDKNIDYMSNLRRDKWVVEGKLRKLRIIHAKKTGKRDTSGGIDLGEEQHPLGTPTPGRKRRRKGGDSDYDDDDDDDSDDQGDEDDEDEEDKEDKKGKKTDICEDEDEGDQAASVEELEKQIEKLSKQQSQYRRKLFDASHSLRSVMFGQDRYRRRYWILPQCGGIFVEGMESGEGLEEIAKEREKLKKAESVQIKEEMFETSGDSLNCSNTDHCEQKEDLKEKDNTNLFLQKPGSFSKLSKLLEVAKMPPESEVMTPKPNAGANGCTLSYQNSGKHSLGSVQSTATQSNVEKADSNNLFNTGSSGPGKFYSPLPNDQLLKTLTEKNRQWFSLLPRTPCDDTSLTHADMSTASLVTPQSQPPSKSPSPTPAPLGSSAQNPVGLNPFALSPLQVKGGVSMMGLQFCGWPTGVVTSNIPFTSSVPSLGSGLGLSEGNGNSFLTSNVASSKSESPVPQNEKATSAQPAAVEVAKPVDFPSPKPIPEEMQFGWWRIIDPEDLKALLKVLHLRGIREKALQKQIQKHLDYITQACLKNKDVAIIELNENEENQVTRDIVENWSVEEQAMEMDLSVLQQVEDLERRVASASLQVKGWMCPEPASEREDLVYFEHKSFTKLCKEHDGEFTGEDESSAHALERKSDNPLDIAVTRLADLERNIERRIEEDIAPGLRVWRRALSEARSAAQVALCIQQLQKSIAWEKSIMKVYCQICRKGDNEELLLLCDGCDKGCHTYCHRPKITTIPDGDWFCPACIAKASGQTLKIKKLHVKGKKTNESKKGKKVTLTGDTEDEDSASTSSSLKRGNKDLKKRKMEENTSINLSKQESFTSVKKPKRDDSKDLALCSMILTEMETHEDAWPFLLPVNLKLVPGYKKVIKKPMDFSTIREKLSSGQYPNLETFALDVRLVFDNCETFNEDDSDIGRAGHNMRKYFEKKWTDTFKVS
Method in brief: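 Protein-peptide AlphaScreen: BAZ2B 50 nM, b-H3K14Ac 50 nM, 1x PBS pH 7.4 + 0.01% Tween-20. Preincubation 30 min RT; cpd 30 min RT (top 110 uM); beads 20 min RT, light-protected.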
Note: nearly all actives have a fitted effect of over 60% in size.
Potency is the fitted concentration of half-maximal effect.

Potency, inactive:
COC(=O)c1ccccc1NC(=O)c1ccc2c(=O)n3c(nc2c1)CCCCC3, Cc1cn(C)c(CC(=O)NCc2ccccc2)c1C(=O)O, O=C(NCCc1ccccc1)c1cnc2sc(N3CCCC3)nn2c1=O, CCN(Cc1ccccc1)Cc1c(O)ccc2c(=O)c(-c3ccc(Cl)cc3Cl)coc12, CCC(C(=O)Nc1cccc(Cl)c1C)n1nc(-c2ccc(C)cc2)ccc1=O (stereo not drawn), COC(=O)CN1C(=O)CSc2ccc(S(=O)(=O)Nc3cc(C)ccc3C)cc21, Nc1ccc(C(=O)Nc2ccccc2N)cc1, O=C(NCc1cccnc1)C(=O)Nc1nc(-c2ccccc2)cs1, CCn1c(SCC(=O)Nc2ccc3c(c2)OCCO3)nnc1-c1ccncc1, CCC1=NN2C(=N)/C(=C/c3cc(C)n(-c4ccccc4)c3C)C(=O)N=C2S1, Cc1ccc(N2CC(C(=O)Nc3ccc(N(C)C)cc3)CC2=O)cc1Cl (stereo not drawn), CCCN(C(=O)Cn1cc(S(=O)(=O)N2CCN(c3ccccc3F)CC2)c2ccccc2c1=O)c1cccc(C)c1, CC(C)Oc1ccc(NC(=O)c2cc3ccccc3o2)cc1, Cc1oc(C)c2c(=O)cc(-c3ccc4c(c3)OCO4)cc(OC(=O)c3ccc(Cl)cc3)c12, COc1cc(C(=O)NCC(c2ccc(Cl)cc2)N2CCOCC2)cc(OC)c1OC (stereo not drawn), CCC(CC)C(=O)N1CCc2cc(OC)c(OC)cc2C1COc1ccc(F)cc1 (stereo not drawn), COc1ccc(-c2noc(-c3ccc(N4CCN(c5ccccc5)CC4)c([N+](=O)[O-])c3)n2)cc1OC, Cc1ccccc1NC(=O)Cn1c(=O)n(CCc2ccccc2)c(=O)c2ccccc21, CC1Cc2cc(S(=O)(=O)CCC(=O)Nc3ccc(F)c(Cl)c3)ccc2N1C(=O)C1CC1 (stereo not drawn), CCOc1ccc(CNC(=O)Cn2cc3c(n2)-c2c(oc(C(=O)N4CCCC4)c2C)CC3)cc1, COc1ccc(/C=C2/C(=O)OCc3cc(OC)c(OC)cc32)c(OC)c1, O=C(COC(=O)c1ccccc1F)Nc1cc(S(=O)(=O)N2CCOCC2)ccc1N1CCCC1, Cc1cc(C)cc(NC(c2nnc(-c3cccc(F)c3)o2)c2ccc(F)cc2Cl)c1 (stereo not drawn), Cc1cccc(NC(=O)Cn2nc(-c3ccc(Cl)cc3)c3ccccc3c2=O)c1, O=C(NCc1ccccc1Cl)c1cccn1-c1nnc(N2CCCCC2)s1, Cc1ccc(S(=O)(=O)c2nc(NCCCn3ccnc3)sc2Cl)cc1, Cc1ccc(S(=O)(=O)N2CCN(Cc3cccc(C)c3O)CC2)cc1, Cc1ccc(S(=O)(=O)c2c(Nc3cccc(Cl)c3)sc(C(=O)c3ccc4c(c3)OCO4)c2N)cc1, CCOC(=O)N1CCC(NC(=O)c2cnn(-c3cccc(C)c3)c2C2CCN(C(=O)OC(C)(C)C)CC2)CC1, COc1ccc(C(=O)Nc2onc3c2CCCC3)cc1, O=c1c2cccnc2n(Cc2cccc(F)c2)c(=O)n1Cc1ccccc1Cl, CCC(=O)N1c2ccccc2CC1C(=O)N1CCN(c2ccccc2F)CC1 (stereo not drawn), Cc1nc2ccn(Cc3cccs3)c(=O)c2cc1C(=O)NCc1ccc(Cl)cc1, O=C(O)c1ccc2c(c1)N(Cc1ccc(F)cc1)C(=O)c1ccccc1S2=O (stereo not drawn), CCCCN(CC)CCCNC(=O)c1nn(C)c2c1CS(=O)(=O)c1ccccc1-2, Cc1nn(Cc2ccccc2)c(C)c1C(=O)NCCN1C(=O)S/C(=C\c2ccc(F)cc2)C1=O, Cc1ccc(Nc2nc(N3CCOCC3)nc(N3CCOCC3)n2)cc1Cl, CC(=O)c1cc(C#N)c(SCC(=O)Nc2nccs2)nc1C, O=C(NCc1ccc(Cl)cc1)NCc1ccc(Cl)cc1, COc1ccc2[nH]cc(CCN3C(=O)c4ccc(C(=O)O)cc4C3=O)c2c1, O=C(CSc1ncn[nH]1)NCc1ccc2c(c1)OCO2, CCN(C(=O)Cn1cnc2sc(C)c(S(=O)(=O)N3CCN(c4ncccn4)CC3)c2c1=O)c1ccccc1F, CCc1ccc(N2C(=O)CN(S(=O)(=O)CC)CC2(C)C(=O)NC2CCCCC2)cc1 (stereo not drawn), C/C(=N/NC(=O)c1ccn(C)n1)c1ccncc1, COc1ccccc1NC(=O)CSc1oc(-c2ccco2)nc1S(=O)(=O)c1ccc(Br)cc1, COc1ccc(Cn2cc(C(=O)c3ccc(C)cc3)c(=O)c3cc(OC)c(OC)cc32)cc1, Cc1ccc(-c2cn3c(n2)sc2cc(C(=O)NCc4cccs4)ccc23)c(C)c1, COc1ccc(CCNc2nc(-c3ccc(F)cc3)cc(C(F)(F)F)n2)cc1OC, Cc1nn(C)c2c1c(C(F)(F)F)cc(=O)n2C(C)C(=O)NCc1ccc(Cl)cc1 (stereo not drawn), CCOC(=O)c1ccc[n+](CC(=O)Nc2ccccc2OC(F)F)c1, CC1CC(C)CN(S(=O)(=O)c2cccc3nonc23)C1 (stereo not drawn), O=C(NCCSc1ccccc1)c1ccco1, COc1ccc(OCc2ccc(-c3nc4ccccc4c(=O)n3N)o2)cc1, Cc1cccc(OCCCC(=O)Nc2sc3c(c2C(N)=O)CCC(C)C3)c1 (stereo not drawn), N#Cc1nc(/C=C/c2ccc(F)cc2)oc1NC1CCCCC1, Cc1ccn2c(=O)nc(SCC(=O)NCc3ccc(F)cc3)nc2c1, CN(C(=O)COC(=O)c1nc(Cl)ccc1Cl)C1CCS(=O)(=O)C1 (stereo not drawn), Cn1cc(Cl)c(C(=O)NNC(=S)Nc2cccc(Cl)c2)n1, CCn1c(SCC(=O)NC2CC2)nnc1-c1ccncc1, O=S1(=O)CCN(Cc2ccccc2Cl)CC1, COc1ccc(Nc2nc(=O)[nH]nc2C)cc1, COc1ccc(NC(=O)CCCN2C(=O)CCn3nc(-c4cn(C)c5ccccc45)cc32)cc1OC, CCOC(=O)Nc1ccc2c(c1)N(C(=O)CCCl)c1ccccc1[S@]2=O, COc1ccc(S(=O)(=O)N2CCCCC2)cc1C(=O)NC1CCS(=O)(=O)C1 (stereo not drawn), COc1ccccc1NC(=O)Cn1cnc2ccc(S(=O)(=O)N3CCC(C)CC3)cc2c1=O, Cc1ccc2c(=O)cc(C(=O)Nc3sc4c(c3C(=O)NCc3cccnc3)CCCC4)oc2c1, O=C(NC1CC(=O)N(c2ccc(F)cc2)C1)C1CCCCC1 (stereo not drawn), Cc1ccc(NC(=O)c2cccnc2C(=O)Nc2ccc(C)cc2)cc1, Cc1cccc(N2CCN(C(=O)CCn3c(=O)c4cccn4c4cccnc43)CC2C)c1 (stereo not drawn), Cc1cc(/C=C2/NC(=O)NC2=O)c(C)n1-c1cccnc1, COc1ccc(NC(=O)CSc2nc3ccccc3n2CC(=O)N2CCCCC2C)cc1 (stereo not drawn), CCOC(=O)c1c(NC(=S)NC)sc2c1CCCC2, COC(C(=O)Nc1ccc(C(C)=O)cc1)c1ccccc1 (stereo not drawn), CCN(C(=O)CN1C(=O)/C(=C/c2ccc(F)cc2)SC1=S)C1CCS(=O)(=O)C1 (stereo not drawn), Cc1ccc(CNS(=O)(=O)c2ccc(C(=O)N(C)C)s2)cc1, COc1ccc(OCC(=O)Nc2cccc(C(=O)OCc3cc(=O)n4nc(C)sc4n3)c2)cc1, Cc1ccc(N(CC(=O)NCc2ccc(Cl)cc2)S(=O)(=O)N(C)C)cc1, O=C(N/N=C/c1ccccn1)c1cccc(NC(=O)c2ccc(Cl)cc2)c1, Cc1cc(C)c(NC(=O)CCc2c(C)nc3c(c(C)nn3C(C)(C)C)c2C)c(C)c1

Potency, active:
CC1Cc2ccccc2N1CC(=O)Nc1ccc(S(N)(=O)=O)cc1 (stereo not drawn) 79.4 µM, Cc1ccc(OCCCCN2CCCCC2)c(Br)c1 50.1 µM, C=CCCC(=O)Nc1nc(C)c(-c2csc(Nc3ccc(Cl)cc3)n2)s1 44.7 µM, Cc1c(C(=O)c2cccc([N+](=O)[O-])c2)c2ccccn2c1CCC#N 50.1 µM, CC(C)(C)Nc1nc(-c2ccccn2)nc2ccccc12 50.1 µM, O=C(CSc1nc2ccccc2c(=O)[nH]1)Nc1nc(-c2ccc(Br)cc2)cs1 79.4 µM, Cc1cccc(C2c3[nH]c4ccccc4c3CCN2C(=O)c2cc(-c3cccn3C)n[nH]2)n1 (stereo not drawn) 12.6 µM, CCn1c(C)c(C)c2cc(C(=O)NCCc3cc(OC)ccc3OC)ccc21 31.6 µM, COc1ccc(/C=C2/C(=O)N(c3ccccc3)N=C2C)c(OC)c1 11.2 µM, COc1ccc(-c2nc3n(c2Br)CCC3)cc1 50.1 µM, O=C1NN(c2ccccc2)C(=O)/C1=C/c1ccc(-c2cccc(C(=O)O)c2)o1 44.7 µM, Cc1ccc(NC(=O)CCCn2c(=O)c3cccn3c3ccccc32)cc1Cl 50.1 µM, S=c1[nH]nc(-c2ccco2)n1/N=C/c1ccc(Br)s1 70.8 µM, COc1ccc2c(c1OC)C(=O)N(c1ncn[nH]1)C2 56.2 µM, Oc1c(C(c2ccccn2)N2CCOCC2)ccc2cccnc12 (stereo not drawn) 3.16 µM, COCCCNCC(=O)Nc1sc(C)c(C)c1C(=O)OC 50.1 µM, O=C(CN1CCCCCC1)Nc1ccc(Br)cc1[N+](=O)[O-] 15.8 µM, CN(NS(=O)(=O)c1cccs1)c1ncc(C(F)(F)F)cc1Cl 56.2 µM, COc1ccc(S(=O)(=O)/N=C2\C=C(NS(=O)(=O)c3ccccc3)C(=O)c3ccccc32)cc1 10 µM
